# Only some compounds are listed: those with a hit (about 8% of all), similar ones and a draw of the others.
# HT1080 IDH1KD tx – kills HT-1080 cells with IDH1 knockdown; HT-1080 IDH1 knockdown viability, ATP luminescence, 48 h; Potency, µM (highest dose often 46.1 µM), for the others: top-dose activity, negative = toxicity, hits mostly cytotoxic; 2% of 360,000 active;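 note: 0% = DMSO wells and -100% = cell-free medium wells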
#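 Knockdown cells (IDH1KD HT-1080) received compounds 2 h after plating at 750 cells/well and were kept 48 h at 37 °C in 5% FBS RPMI. A CellTiter-Glo luminescence read gave % activity for curve fitting.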
# KB-V1 MDR tox – KB-V1 MDR subline cytotoxicity; KB-V1 MDR cells viability, CellTiter-Glo, 72 h; Potency, µM (doses to about 46.1 µM), usual class: cytotoxic; 3.4% of 400,000 active; note: % is set by controls: 0 for no effect and ±100 for the full control effect; nearly all actives have a fitted effect of over 60% in size
#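 In this primary screen, KB-V1 cells overexpressing P-gp are incubated with library compounds (lowest to highest concentration) for 72 h at 37 degrees C before a luminescent ATP viability read.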
# HT1080-NT tox – kills 2HG-producing HT-1080-NT fibrosarcoma cells | HT-1080-NT fibrosarcoma viability, CellTiter-Glo ATP luminescence, 48 h | AID 686970 | 1.6% of 360,000 active | Potency, µM (highest dose often 46.1 µM), inactives show at the top dose activity, negative = less viability, actives largely listed as cytotoxic;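 note: NT is the 2HG producing partner of a matched IDH1 knockdown line; 0% = DMSO-treated cells and -100% = media-only wells without cells; nearly all actives have a fitted effect of over 55% in size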
#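 HT-1080-NT; 750 cells/well; 5% FBS RPMI; 48 h compound, 37 degrees C; CellTiter-Glo luminescence; curve fitting and curve-class assignment.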
# SW480 rerep – induces DNA re-replication in SW480 colon adenocarcinoma cells; Potency, µM (doses to about 46.1 µM), without a hit: at the highest dose re-replication activation, most hits filed as activators; 1.8% of 340,000 active; SW480 DNA re-replication, Hoechst DNA content imaging, 48 h; AID 624297; note: % of control where 0% means no effect; nearly all actives have a fitted effect of over 55% in size
#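 Per well, 250 cells were exposed to pinned compound for 48 hr. Nuclear DNA was visualised with Hoechst (40 min, 37 C) and total object intensity recorded by fluorescence scanning.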
# MCF10A rereplic – induces DNA re-replication in MCF 10a normal breast cells; MCF 10A DNA re-replication, Hoechst nuclear intensity, 48 h; Potency, µM (top dose mostly 46.1 µM), inactives show at the highest dose activity, positive = re-replication, usual class: activators; 2.9% of 350,000 active; note: % of control where 0% means no effect; nearly all actives have a fitted effect of over 50% in size
# KB-3-1 cytotox – kills parental KB-3-1 adenocarcinoma cells; KB-3-1 viability, CellTiter-Glo ATP luminescence, 72 h; Potency, µM (titrated, usually from 46.1 µM), actives largely listed as cytotoxic; 1.4% of 400,000 active; note: % is set by controls: 0 for no effect and ±100 for the full control effect; nearly all actives have a fitted effect of over 60% in size
#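 KB-3-1 cells, DMEM (no phenol red) + 10% FBS; compound by pin transfer, 72 h, 37 °C. Readout: CellTiter-Glo luminescence after 10 min. Data normalized, curve-fitted.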
# * = called active by the depositor; i = inactive; ? = inconclusive; · = no result shown; [ ] = dose if it differs, or a comment. Calls come from the whole dose curve; as a rule, active = well fitted curve in the direction sought with a large enough effect; inconclusive = small, poorly fitted or top-dose-only effect, or another doubt; inactive = no such curve, though single readings can be large; an effect the other way counts as inactive or inconclusive. Potency is the fitted concentration of half-maximal effect.
SMILES,HT1080 IDH1KD tx,KB-V1 MDR tox,HT1080-NT tox,SW480 rerep,MCF10A rereplic,KB-3-1 cytotox
O=C(NC1CCN(Cc2ccccc2)CC1)c1ccc(S(=O)(=O)NCc2ccco2)cc1,-19%,?,-9%,18%,?,?
O=C(CCCCn1c(=O)c2ccccc2n(Cc2ccc(Cl)cc2)c1=O)NCc1ccco1,-17%[9.24 µM],4.6µM*,?,?,?,15µM*
CCOc1ccccc1-n1c(SCC(=O)N2CCOCC2)nc2ccccc2c1=O,10%,?,4%,-11%,-1%,i
O=C(O)C1C(c2ccccc2)C(C(=O)OCc2ccco2)C1c1ccccc1 (stereo not given),3%,i,9%,-4%,7%,i
COc1ccc(-c2sc3ccccc3c2/C=C/c2ccncc2)cc1,?,i,?,1%,7.3µM*,?
CCOc1cc(C(=O)OCC(=O)Nc2ccc(F)cc2Cl)ccc1OCC(=O)N1CCOCC1,-1%,i,-6%,3%,0%,i
COc1ccc(CN(C)S(=O)(=O)c2nnc(NC(=O)c3cccc(OC)c3)s2)cc1,-4%,?,-13%,-7%,?,i
COCCn1c(SCC(=O)NCCCN2CCCC2=O)nc2sc3c(c2c1=O)CCCC3,0%,21µM*,-3%,-1%,5%,i
Cc1cccc(-c2cc3nc(-c4ccccc4)cc(N4CCC5(CC4)OCCO5)n3n2)c1,-13%,i,-5%,?,12%,i
CCOC(=O)C1=CN(Cc2cccc(F)c2)S(=O)(=O)NC1CCc1ccccc1 (stereo not given),?,i,?,52%,15µM*,i
CCCCN(CC)c1nc(N)c2c(N)nc(OCC)cc2c1C#N,-10%,i,-5%,?,23µM*,i
Cc1nn(CC(=O)OCC(=O)Nc2cccc(S(N)(=O)=O)c2)c(C)c1[N+](=O)[O-],9%,i,10%,3%,4%,i
Nc1ccccc1-c1nnc2n1CCCCC2,11%,i,19%,0%,-6%,i
FC(F)(F)c1ccccc1Cc1c(-c2cccc(Br)c2)nc2c3ccccc3ccn12,-3%,i,-2%,·,·,i
Cc1ccnc(NC(=O)c2ccc(C(=O)c3ccccc3)cc2)c1,?,21µM*,-29%,7%,?,?
COc1ccc(-c2c[n+]3c(n2-c2c(C)n(C)n(-c4ccccc4)c2=O)CCCCC3)cc1,28%,?,7%,5%,-18%,i
Cc1cc2c3c([nH]c2cc1S(=O)(=O)N1CCC2(CC1)OCCO2)CC(C)(C)CC3=O,-5%,i,-28%,?,23µM*,i
Nc1ccn(Cc2cccc(F)c2)n1,7%,i,2%,-2%,4%,i
COc1cccc2[nH]c3c(N4CCCCC4)ncnc3c12,3%,i,-2%,11%,4%,i
CCCn1c(=O)c(C(=O)Nc2cccc(C)n2)c(O)c2ccccc21,-2%,?,2%,-1%,13%,i
C=C(C)C1CCC(C)=C1CC(C)(C)/C=N\n1cnnc1 (stereo not given),-3%[9.24 µM],15µM*,-25%,11%,-18%,i
Cc1cccc(C(C)C)c1NC(=O)C1CN(S(=O)(=O)c2ccccc2)CCN1S(=O)(=O)c1ccccc1 (stereo not given),2%,4.1µM*,7%,-74%,-71%,i
COc1cc(NC(=O)C(NS(=O)(=O)c2ccc3c(c2)CCCC(=O)N3)C(C)C)cc(OC)c1 (stereo not given),·,i,·,·,·,i
COc1cc(OC)cc(-c2nc3n(n2)C(c2ccccc2F)C(C(=O)Nc2cccnc2)=C(C)N3)c1 (stereo not given),·,?,·,·,·,i
O=c1[nH]c(CSc2nc3ccccc3s2)nc2ccccc12,-10%,i,-15%,2%,?,i
COC(=O)Nc1nc2ccc(SC(C)C)cc2[nH]1,1.3µM*,1µM*,?,0.82µM*,1.6µM*,1.5µM*
CCOc1ccc2nc3cc(NCc4ccc(OC)cc4)ccc3c(N)c2c1,?,i,?,?,15µM*,?
